Experimental data reported in PubChem BioAssay AID2587 (National Center for Advancing Translational Sciences (NCATS), 2010).
The source made the active and inactive calls. The call rests on the fitted dose curve; in most records, active means well fitted curve in the direction sought with a large enough effect; inactive means no such curve, though single readings can be large or run the other way.

These molecules were tested against Lysosomal acid glucosylceramidase (Homo sapiens) (UniProt P04062) (assay: qHTS Assay for Inhibitors and Activators of N370S glucocerebrosidase as a Potential Chaperone Treatment of Gaucher Disease: Chaperone Activity in Gauche Fibroblasts After Multi-day Incubation with Compound). Conditions: GC immunofluorescence, 5 days.
Sequence of Lysosomal acid glucosylceramidase (Homo sapiens) (P04062 whole entry N409S): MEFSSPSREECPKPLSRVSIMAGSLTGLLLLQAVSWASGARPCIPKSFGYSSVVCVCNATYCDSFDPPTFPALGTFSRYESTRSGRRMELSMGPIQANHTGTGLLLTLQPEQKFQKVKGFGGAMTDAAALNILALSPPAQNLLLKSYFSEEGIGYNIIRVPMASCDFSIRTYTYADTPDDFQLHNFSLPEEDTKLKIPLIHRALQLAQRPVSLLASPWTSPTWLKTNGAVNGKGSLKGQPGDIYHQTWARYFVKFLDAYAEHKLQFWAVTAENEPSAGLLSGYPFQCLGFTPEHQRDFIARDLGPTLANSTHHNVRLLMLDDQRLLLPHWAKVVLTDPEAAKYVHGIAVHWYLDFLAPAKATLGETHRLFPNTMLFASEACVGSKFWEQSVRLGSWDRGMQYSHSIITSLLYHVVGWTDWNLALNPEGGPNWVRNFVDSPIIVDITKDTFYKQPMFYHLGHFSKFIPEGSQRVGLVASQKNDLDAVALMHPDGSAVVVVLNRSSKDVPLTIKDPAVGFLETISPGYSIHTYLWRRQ
Excerpt: NIH Chemical Genomics Center [NCGC] NIH Molecular Libraries Probe Production Centers Network [MLPCN] MLPCN Grant: MH086442-01 Assay Submitter (PI): Wei Zheng Glucocerebrosidase (GC) catalyzes the hydrolysis of beta-glucocerebroside to glucose and ceramide in lysosomes. Mutations in the glucocerebrosidase gene result in Gaucher disease, an autosomal recessive lysosomal storage disorder. Many of the mutations encountered in patients with Gaucher disease are missense alterations that may cause misfolding, decreased stability and/or mistrafficking of this lysosomal protein. […] These inhibitors include iminosugar analogs and three non-iminosugar inhibitors identified from a previous HTS of 62,000 compounds with the wild type recombinant enzyme. However, the enhancement of enzyme activity by the chaperone action of an enzyme inhibitor must be balanced against the direct inhibition of the enzyme. An enzyme activator could also function as a chaperone by binding to the enzyme and helping to correct its misfolding and mistrafficking. […] This assay attempts to quantitate translocated glucocerebrosidase protein in patient-derived fibroblasts following extended compound incubation. […]
NCGC Assay Protocol Summary: 1. […] Visualized using a fluorescence microscope and the intensity of fluorescence in the selected areas were calculated. […]

Structure (SMILES)	Potency
O=S(=O)(c1ccc2ccccc2c1)N1CCN(c2nc(-c3cccs3)nc3ccccc23)CC1	501 nM (active)
S=C(NCCCc1cnc[nH]1)NCCCN(Cc1ccc(Cl)c(Cl)c1)c1ccc(Br)cn1	316 nM (active)
